# Results from the supplement of paper PMC11738630.
# Tested on: Salmonella enterica serovar Typhimurium 14028s
# Test: approximate change in surviving CFU after surface colonization relative to water-only control (log10 CFU/mL change); higher = more surviving bacteria (less inhibition of surface colonization)
# Conditions: not stated (Biolog proprietary concentration), surface: plastic 96-well plate, 20-24 h at 25 °C
smiles,measurement,setting,value
NCCO [Ethanolamine],approximate change in surviving CFU (log10),"Biolog plate: PM3, Biolog well: D9",-0.408
NCCc1c[nH]cn1 [Histamine],approximate change in surviving CFU (log10),"Biolog plate: PM3, Biolog well: E1",-0.987
Nc1[nH]cnc2ncnc1-2 [Adenine],approximate change in surviving CFU (log10),"Biolog plate: PM3, Biolog well: F2",-0.515
Nc1cc[nH]c(=O)n1 [Cytosine],approximate change in surviving CFU (log10),"Biolog plate: PM3, Biolog well: F5",1.14
Cc1c[nH]c(=O)[nH]c1=O [Thymine],approximate change in surviving CFU (log10),"Biolog plate: PM3, Biolog well: F8",-0.58
NCC(=O)N[C@@H](CCC(=O)O)C(=O)O,approximate change in surviving CFU (log10),"Biolog plate: PM3, Biolog well: H10",0.472
CSCC[C@H](NC(=O)CN)C(=O)O,approximate change in surviving CFU (log10),"Biolog plate: PM3, Biolog well: H11",-0.558
OC[C@H]1OC(O)[C@H](O)[C@@H](O)[C@H]1O (stereo partly drawn) [D-Galactose],approximate change in surviving CFU (log10),"Biolog plate: PM1, Biolog well: A6",1.59
OC[C@H]1O[C@H](O)[C@H](O)[C@@H](O)[C@@H]1O [a-D-Glucose],approximate change in surviving CFU (log10),"Biolog plate: PM1, Biolog well: C9",2.34
OC[C@H]1O[C@@H](O[C@@H]2[C@@H](CO)OC(O)(CO)[C@H]2O)[C@H](O)[C@@H](O)[C@H]1O (mixture of isomers) [Lactulose],approximate change in surviving CFU (log10),"Biolog plate: PM1, Biolog well: D10",1.05
CC[C@H](O)C(=O)O [a-Hydroxy Butyric Acid],approximate change in surviving CFU (log10),"Biolog plate: PM1, Biolog well: E7",-2.3
OCC(O)C(O)C(O)CO (configuration not stated) [Adonitol],approximate change in surviving CFU (log10),"Biolog plate: PM1, Biolog well: E9",1.37
OC[C@H]1O[C@H](O[C@H]2[C@H](O)[C@@H](O)[C@@H](O[C@H]3[C@H](O)[C@@H](O)[C@@H](O)O[C@@H]3CO)O[C@@H]2CO)[C@H](O)[C@@H](O)[C@@H]1O [Maltotriose],approximate change in surviving CFU (log10),"Biolog plate: PM1, Biolog well: E10",1.82
C[C@H](O)[C@@H](N)C(=O)O [D-Threonine],approximate change in surviving CFU (log10),"Biolog plate: PM1, Biolog well: F4",0.901
OCC1OC(OC2C(CO)OC(O)C(O)C2O)C(O)C(O)C1O [D-Cellobiose],approximate change in surviving CFU (log10),"Biolog plate: PM1, Biolog well: F11",1.2
NCC(=O)N1CCC[C@H]1C(=O)O [Glycyl-L-Proline],approximate change in surviving CFU (log10),"Biolog plate: PM1, Biolog well: H1",0.58
OCC1(O)OC[C@@H](O)[C@@H](O)[C@H]1O (stereo partly drawn) [D-Psicose],approximate change in surviving CFU (log10),"Biolog plate: PM1, Biolog well: H5",1.35
OC[C@H]1OC(O[C@H]2[C@H](O)[C@@H](O)C(O[C@H]3[C@H](O)[C@@H](O)[C@@H](O)O[C@@H]3CO)O[C@@H]2CO)[C@H](O)[C@@H](O)[C@@H]1O (some centres not stated) [Dextrin],approximate change in surviving CFU (log10),"Biolog plate: PM2, Biolog well: A6",0.665
O=C(O)[C@H]1O[C@@H](O)[C@H](O)[C@@H](O)[C@H]1O [Pectin],approximate change in surviving CFU (log10),"Biolog plate: PM2, Biolog well: A12",-0.343
N#C[C@H](O[C@@H]1O[C@H](CO[C@@H]2O[C@H](CO)[C@@H](O)[C@H](O)[C@H]2O)[C@@H](O)[C@H](O)[C@H]1O)c1ccccc1 [Amygdalin],approximate change in surviving CFU (log10),"Biolog plate: PM2, Biolog well: B4",0.966
OC[C@H]1O[C@@H](Oc2ccc(O)cc2)[C@H](O)[C@@H](O)[C@@H]1O [Arbutin],approximate change in surviving CFU (log10),"Biolog plate: PM2, Biolog well: B8",1.29
OC[C@H]1O[C@@](CO)(O[C@H]2O[C@H](CO)[C@@H](O)[C@H](O)[C@H]2O)[C@@H](O[C@H]2O[C@H](CO)[C@@H](O)[C@H](O)[C@H]2O)[C@@H]1O [D-Melezitose],approximate change in surviving CFU (log10),"Biolog plate: PM2, Biolog well: C4",1.16
O=C(CO)[C@@H](O)[C@H](O)[C@H](O)CO[C@H]1O[C@H](CO)[C@@H](O)[C@H](O)[C@H]1O [Palatinose],approximate change in surviving CFU (log10),"Biolog plate: PM2, Biolog well: C12",0.751
OC[C@H]1O[C@H](OC[C@H]2O[C@H](O[C@]3(CO)O[C@H](CO)[C@@H](O)[C@@H]3O)[C@H](O)[C@@H](O)[C@@H]2O)[C@H](O)[C@@H](O)[C@H]1O [D-Raffinose],approximate change in surviving CFU (log10),"Biolog plate: PM2, Biolog well: D1",0.494
OC[C@@]12OC[C@@H](O1)[C@@H](O)[C@@H](O)[C@@H]2O [Sedoheptulosan],approximate change in surviving CFU (log10),"Biolog plate: PM2, Biolog well: D3",0.451
C/C(=C/C(=O)O)C(=O)O [Citraconic Acid],approximate change in surviving CFU (log10),"Biolog plate: PM2, Biolog well: E3",0.472
CC(O)(CC(=O)O)C(=O)O (configuration not stated) [Citramalic Acid],approximate change in surviving CFU (log10),"Biolog plate: PM2, Biolog well: E4",0.687
